Assay results taken from PubChem BioAssay (NCI).
The panel holds about 79,000 compounds, 15% with a hit somewhere; the sample as a whole holds those more often. Rule as the data show it: active = growth inhibition above about 70%; inactive = the rest.

Columns and labels:
[1] = NCI Yeast Anticancer Drug Screen. Data for the rad50 strain (AID 155);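 also: 0% = growth of vehicle-only cultures of the same strain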; conditions: S. cerevisiae rad50 strain growth inhibition; at 50.0 µM; hits give high values
How it was run: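 Inhibition values express reduced yeast growth in compound-treated cultures relative to vehicle-treated controls.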

[2] = NCI Yeast Anticancer Drug Screen. Data for the mec2-1 strain (AID 157); conditions: S. cerevisiae mec2-1 strain, at 50.0 µM, hits give high values
How it was run: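 Using mec2-1 yeast: add compound, measure growth, express inhibition versus vehicle-treated cultures.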

[3] = NCI Yeast Anticancer Drug Screen. Data for the sgs1 mgt1 strain (AID 161);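 also: 0% = growth of cultures given vehicle only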; conditions: S. cerevisiae sgs1 mgt1 strain, at 50.0 µM, hits give high values
How it was run: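 This yeast growth screen uses a strain with defined DNA-repair lesions; compound-treated growth is compared with vehicle-treated growth.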

[4] = NCI Yeast Anticancer Drug Screen. Data for the cln2 rad14 strain (AID 165);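 also: 0% = growth equal to vehicle treated cultures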; conditions: S. cerevisiae cln2 rad14 strain, at 50.0 µM, hits give high values
How it was run: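 Yeast strain cln2 rad14, bearing defects in cell cycle control and DNA repair, serves as the test system; values reflect growth inhibition compared with vehicle.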

[5] = NCI Yeast Anticancer Drug Screen. Data for the bub3 strain (AID 167); conditions: S. cerevisiae bub3 mutant strain, at 50.0 µM, hits give high values
How it was run: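 Steps: expose the mutant yeast strain to compound; grow alongside vehicle-treated cultures; measure growth; express inhibition against the vehicle cultures.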

[6] = NCI Yeast Anticancer Drug Screen. Data for the mlh1 rad18 strain (AID 175); conditions: S. cerevisiae mlh1 rad18 strain growth inhibition; at 50.0 µM; hits give high values
How it was run: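 Steps: expose repair-defective yeast to compound; measure growth; express inhibition against vehicle-treated controls.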

Measured: growth inhibition

CCOC(=O)C(CO)C1CCCC1 (stereo not given)
inactive: [1] 10.3% | [2] -2.65% | [3] 7.9% | [4] -5.4% | [5] 5.05% | [6] 2.75%

CC(C)=CCC/C(C)=C/C=O
inactive: [1] 9.1% | [2] 2.95% | [3] 5.1% | [4] 9.6% | [5] 7.95% | [6] 8.4%

CCCCOC(=O)N1CCCCC1
inactive: [1] -9.75% | [2] -8.15% | [3] -17.3% | [4] -5.9% | [5] -14.3% | [6] -5.75%

CC([C@H](c1ccccc1)C1CCC(C(N)=O)(N2CCOCC2)C1)[N+](=O)[O-] (stereo not given in full)
inactive: [1] 5.8% | [2] 7.9% | [3] 12.3% | [4] 39.1% | [5] 4.45% | [6] 9.85%

CS(=O)(=O)CC(=O)c1ccc(Br)cc1
inactive: [1] -3.1% | [2] -4.05% | [3] 14.1% | [4] -12.8% | [5] -5.45% | [6] 10.3%
